According to ChEMBL document CHEMBL1961873, “Compounds: GSK PKIS; Assays: Nanosyn kinase panel” (2012):

Tests used:
[1] = biological target: T1, Muscle, skeletal receptor tyrosine-protein kinase (Homo sapiens) (UniProt O15146); conditions: at 1 µM;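 also: reported value is the mean percent inhibition of MuSK kinase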
T1 sequence (whole entry): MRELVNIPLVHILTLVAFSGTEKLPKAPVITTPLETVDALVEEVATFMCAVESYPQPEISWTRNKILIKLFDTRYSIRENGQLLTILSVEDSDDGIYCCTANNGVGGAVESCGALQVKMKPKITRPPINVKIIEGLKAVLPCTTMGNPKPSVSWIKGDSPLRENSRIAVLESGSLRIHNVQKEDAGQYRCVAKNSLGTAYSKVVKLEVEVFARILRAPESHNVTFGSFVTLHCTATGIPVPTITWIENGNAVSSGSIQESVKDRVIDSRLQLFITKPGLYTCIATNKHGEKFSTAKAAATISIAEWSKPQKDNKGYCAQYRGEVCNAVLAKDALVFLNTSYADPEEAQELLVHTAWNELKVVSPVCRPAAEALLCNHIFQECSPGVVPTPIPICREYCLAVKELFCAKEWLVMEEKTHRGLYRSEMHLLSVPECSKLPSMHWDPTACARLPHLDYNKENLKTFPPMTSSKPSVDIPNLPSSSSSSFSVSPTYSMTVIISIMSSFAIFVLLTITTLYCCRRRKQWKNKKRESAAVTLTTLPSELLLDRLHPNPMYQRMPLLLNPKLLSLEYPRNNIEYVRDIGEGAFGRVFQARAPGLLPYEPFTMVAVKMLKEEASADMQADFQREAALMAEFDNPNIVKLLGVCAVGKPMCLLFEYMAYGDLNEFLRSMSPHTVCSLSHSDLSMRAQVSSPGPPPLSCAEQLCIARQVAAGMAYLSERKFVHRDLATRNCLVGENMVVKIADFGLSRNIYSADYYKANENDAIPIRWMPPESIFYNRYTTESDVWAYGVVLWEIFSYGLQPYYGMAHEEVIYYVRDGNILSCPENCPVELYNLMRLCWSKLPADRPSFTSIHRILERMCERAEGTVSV

[2] = biological target: Platelet-derived growth factor receptor alpha (Homo sapiens) (UniProt P16234); conditions: at 0.1 µM
[3] = biological target: Platelet-derived growth factor receptor alpha (Homo sapiens) (UniProt P16234); conditions: at 1 µM
[4] = test system: Platelet-derived growth factor receptor alpha (Homo sapiens), P16234 [D842V]; conditions: at 0.1 µM
[5] = test system: Platelet-derived growth factor receptor alpha (Homo sapiens), P16234 [D842V]; conditions: at 1 µM
[6] = test system: Platelet-derived growth factor receptor alpha (Homo sapiens), P16234 [T674I]; conditions: at 0.1 µM
[7] = test system: Platelet-derived growth factor receptor alpha (Homo sapiens), P16234 [T674I]; conditions: at 1 µM
[8] = test system: Platelet-derived growth factor receptor alpha (Homo sapiens), P16234 [V561D]; conditions: at 0.1 µM
[9] = test system: Platelet-derived growth factor receptor alpha (Homo sapiens), P16234 [V561D]; conditions: at 1 µM
[10] = biological target: Platelet-derived growth factor receptor beta (Homo sapiens) (UniProt P09619); conditions: at 0.1 µM;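 also: reported value is the mean percent inhibition of the kinase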
Sequence of Platelet-derived growth factor receptor beta (Homo sapiens) (P09619 whole entry): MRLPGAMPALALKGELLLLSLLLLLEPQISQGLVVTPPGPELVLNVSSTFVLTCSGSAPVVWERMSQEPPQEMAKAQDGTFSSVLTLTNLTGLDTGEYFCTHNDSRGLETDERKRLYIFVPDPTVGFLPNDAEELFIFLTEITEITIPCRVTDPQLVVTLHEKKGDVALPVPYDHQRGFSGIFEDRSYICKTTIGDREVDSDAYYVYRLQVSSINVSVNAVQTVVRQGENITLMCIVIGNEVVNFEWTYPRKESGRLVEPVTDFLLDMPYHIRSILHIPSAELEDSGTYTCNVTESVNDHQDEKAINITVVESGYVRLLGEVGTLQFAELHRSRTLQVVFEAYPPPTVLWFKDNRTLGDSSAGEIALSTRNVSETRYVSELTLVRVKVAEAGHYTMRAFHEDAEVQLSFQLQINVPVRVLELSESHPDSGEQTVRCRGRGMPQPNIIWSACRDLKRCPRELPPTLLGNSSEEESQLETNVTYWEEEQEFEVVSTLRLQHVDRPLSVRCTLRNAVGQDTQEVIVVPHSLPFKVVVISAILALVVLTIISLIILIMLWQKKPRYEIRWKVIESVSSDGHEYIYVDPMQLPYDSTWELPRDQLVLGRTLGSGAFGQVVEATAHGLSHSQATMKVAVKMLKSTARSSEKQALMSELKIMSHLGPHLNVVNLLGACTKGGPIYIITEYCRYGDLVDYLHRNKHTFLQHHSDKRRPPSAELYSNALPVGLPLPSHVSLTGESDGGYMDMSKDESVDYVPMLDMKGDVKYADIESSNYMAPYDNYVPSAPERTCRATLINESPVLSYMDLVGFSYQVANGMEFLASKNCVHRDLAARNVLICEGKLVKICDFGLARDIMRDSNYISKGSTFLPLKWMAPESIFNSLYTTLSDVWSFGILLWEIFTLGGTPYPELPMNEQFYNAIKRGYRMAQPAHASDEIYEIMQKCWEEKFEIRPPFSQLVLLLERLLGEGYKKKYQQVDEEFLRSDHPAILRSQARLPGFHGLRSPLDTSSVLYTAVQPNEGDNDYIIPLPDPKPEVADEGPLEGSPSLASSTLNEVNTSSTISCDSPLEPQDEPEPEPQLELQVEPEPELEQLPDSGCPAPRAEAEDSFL

Sequence of Platelet-derived growth factor receptor alpha (Homo sapiens) (P16234 whole entry): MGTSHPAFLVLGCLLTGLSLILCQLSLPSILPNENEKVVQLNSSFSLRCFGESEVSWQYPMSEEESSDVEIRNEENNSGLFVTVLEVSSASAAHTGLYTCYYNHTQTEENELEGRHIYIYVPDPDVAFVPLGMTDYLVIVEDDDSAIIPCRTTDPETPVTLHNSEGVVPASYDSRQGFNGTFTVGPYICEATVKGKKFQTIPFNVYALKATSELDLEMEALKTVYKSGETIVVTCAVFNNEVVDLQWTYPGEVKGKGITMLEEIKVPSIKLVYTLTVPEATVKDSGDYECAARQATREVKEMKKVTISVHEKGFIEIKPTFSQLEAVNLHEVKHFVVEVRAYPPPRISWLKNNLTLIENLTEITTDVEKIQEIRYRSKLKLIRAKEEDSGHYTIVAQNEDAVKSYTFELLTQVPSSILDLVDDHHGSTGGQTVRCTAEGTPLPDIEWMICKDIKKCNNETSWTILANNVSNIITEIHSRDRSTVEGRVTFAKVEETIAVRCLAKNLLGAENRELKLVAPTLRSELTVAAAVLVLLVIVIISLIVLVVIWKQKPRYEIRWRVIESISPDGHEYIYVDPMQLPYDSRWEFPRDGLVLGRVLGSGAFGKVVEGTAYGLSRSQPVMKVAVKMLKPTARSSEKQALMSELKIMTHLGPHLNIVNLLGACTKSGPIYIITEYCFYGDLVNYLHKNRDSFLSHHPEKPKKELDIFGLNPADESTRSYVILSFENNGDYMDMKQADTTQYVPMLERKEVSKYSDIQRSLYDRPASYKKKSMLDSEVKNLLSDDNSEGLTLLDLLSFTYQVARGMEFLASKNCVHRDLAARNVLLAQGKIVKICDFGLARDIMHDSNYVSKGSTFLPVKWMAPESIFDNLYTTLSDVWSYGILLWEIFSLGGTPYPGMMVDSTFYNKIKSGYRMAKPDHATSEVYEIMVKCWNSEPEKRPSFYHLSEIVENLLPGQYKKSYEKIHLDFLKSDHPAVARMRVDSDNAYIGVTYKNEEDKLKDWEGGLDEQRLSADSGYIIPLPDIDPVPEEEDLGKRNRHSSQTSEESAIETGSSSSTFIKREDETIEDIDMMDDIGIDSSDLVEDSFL
Sequence of Platelet-derived growth factor receptor alpha (Homo sapiens), P16234 [T674I] (P16234 whole entry T674I): as the sequence (P16234 whole entry) above, with T674I counted along it
Sequence of Platelet-derived growth factor receptor alpha (Homo sapiens), P16234 [D842V] (P16234 whole entry D842V): as the sequence (P16234 whole entry) above, with D842V counted along it
Sequence of Platelet-derived growth factor receptor alpha (Homo sapiens), P16234 [V561D] (P16234 whole entry V561D): as the sequence (P16234 whole entry) above, with V561D counted along it

Compound	inhibition [1]	inhibition [2]	inhibition [3]	inhibition [4]	inhibition [5]	inhibition [6]	inhibition [7]	inhibition [8]	inhibition [9]	inhibition [10]
COC(=O)Nc1nc2ccc(Oc3ccc(NC(=O)Nc4cccc(Cl)c4)cc3)cc2[nH]1	33.2%	62.2%	76.9%	2.44%	8.07%	76.6%	85.5%	74.6%	92.6%	12.2%
CC1=C(C(=O)Nc2cc(Cl)c3[nH]ncc3c2)C(c2ccc(C(F)(F)F)cc2)CC(=O)N1 (stereo not given)	9.6%	4.87%	8.87%	2.44%	4.3%	5.17%	7.54%	4.08%	4.27%	0.58%
Cc1ccc2c(-c3ccnc(Nc4ccccc4)n3)c(-c3ccc(F)cc3)nn2n1	4.61%	14.8%	47.9%	8.2%	46.6%	4.09%	4.32%	11.6%	59.1%	22.5%
CN1CCC(n2cnc(-c3ccc(F)cc3)c2-c2ccnc(Nc3ccccc3)n2)CC1	2.15%	8.81%	22.1%	4.56%	18.6%	5.9%	5.98%	5.65%	15.5%	7.67%
NC(=O)c1sc(-n2cnc3ccc(C(F)(F)F)cc32)cc1OCc1ccccc1Br	2.38%	4.59%	11%	1.61%	5.02%	5.32%	5.62%	3.53%	4.84%	-1.07%
COc1cc(N2CCN(C(C)C)CC2)ccc1Nc1nc(Nc2ccc(F)cc2C(N)=O)c2cc[nH]c2n1	13.2%	3.76%	31.1%	1.57%	21.6%	1.91%	5.04%	1.82%	21.8%	5.8%
CN1CCC(n2cnc(-c3ccc(F)cc3)c2-c2ccnc(N)n2)CC1	3.89%	6.86%	25.6%	3.56%	17.9%	4.48%	5.18%	4.45%	16.9%	4.26%
Fc1cccc(COc2ccc(Nc3ncnc4sc(-c5ccco5)cc34)cc2Cl)c1	3.44%	13.5%	19.9%	3%	2.87%	6.38%	15.5%	6.49%	4.1%	7.85%
CCN(CC)S(=O)(=O)c1ccc(OC)c(Nc2ncc(-c3ccccc3)o2)c1	6.08%	12.7%	50.7%	5.3%	23.2%	8.47%	8.95%	10.1%	39.2%	19.2%
Nc1ncc(-c2cccc(S(N)(=O)=O)c2)c2scc(-c3ccc(F)c(Cl)c3)c12	1.44%	18.9%	72.1%	7.66%	42.4%	4.52%	10.5%	36.8%	78.1%	14.8%
COc1cc(/C=N/Nc2ncnc3[nH]ncc23)ccc1O	22.6%	27.3%	72.4%	28.4%	80.8%	3.77%	16.5%	25%	76.3%	21.9%
NS(=O)(=O)c1ccc(N/N=C2\C(=O)Nc3ccc4ncccc4c32)cc1	49.5%	58.9%	82.2%	63.4%	92.3%	16.7%	73.6%	54.5%	92.4%	63.2%
CCn1c(-c2nonc2N)nc2c(C#CC(C)(C)O)nc(OC[C@H](N)c3ccccc3)cc21	5.52%	4.66%	43.8%	12.2%	61.6%	9.88%	47%	4.88%	42.3%	13%
CNC(=O)c1cncc(/C=C/c2ccccc2Cl)c1	8.03%	7.6%	19.1%	-1.08%	4.93%	2.9%	2.13%	4.99%	23.1%	7.75%
Clc1ccc(-c2nn3ncccc3c2-c2ccnc(Nc3ccccc3)n2)cc1	1.46%	6.5%	31.3%	6.95%	18.8%	3.65%	8.75%	12.4%	42%	6.84%
N#Cc1c(NC(=O)c2ccc(F)cc2)sc2c1CCCC2	2.55%	5.56%	7.32%	1.23%	1%	3.5%	3.1%	0.92%	3.17%	1.37%
CCn1c(-c2nonc2N)nc2cnc(Oc3cccc(NC(=O)c4ccc(N(C)C)cc4)c3)cc21	2.13%	4.44%	6.4%	1.28%	1.65%	2.82%	4.91%	1.85%	6.18%	3.88%

Compound	inhibition [1]	inhibition [2]	inhibition [3]	inhibition [4]	inhibition [5]	inhibition [6]	inhibition [7]	inhibition [8]	inhibition [9]	inhibition [10]
COc1ccc(-c2cc(-c3c[nH]nc3-c3ccccn3)ccn2)cc1	4.1%	13.7%	42.1%	14.9%	58.7%	7.15%	9.53%	11.1%	40.6%	7.26%
CCn1c(-c2nonc2N)nc2c(C#CC(C)(C)O)ncc(OC3CCNCC3)c21	5.05%	4.05%	19.5%	5.06%	33.8%	4.95%	28.3%	2.59%	17%	5.33%
Fc1ccc(-c2nn3ncccc3c2-c2ccnc(Nc3ccc4c(c3)OCCO4)n2)cc1	3.55%	15.1%	54.8%	12.1%	56.1%	5.87%	17.9%	21.9%	72%	29.3%
CC(=O)NCc1cccc(C#Cc2cncnc2Nc2ccc(OCc3cccc(F)c3)c(Cl)c2)c1	3.72%	0.56%	6.14%	1.48%	1.63%	2.23%	3.66%	5.19%	2.8%	0.9%
CCN1CCC(CC(=O)Nc2n[nH]c3nnc(-c4cccc(F)c4F)cc23)CC1	-2.42%	5.32%	10.4%	4.75%	2.84%	3.48%	4.83%	2.85%	3.83%	-0.56%
COc1ccc2c(-c3ccnc(Nc4cccc(OC(F)(F)F)c4)n3)cnn2n1	11.5%	9.71%	30.5%	-0.9%	13.4%	7.01%	9.76%	5.14%	19.4%	4.02%
N#Cc1c(NC(=O)CN2CCOCC2)sc2c1CCCC2	5.38%	6.84%	10.4%	3.81%	4.78%	6.89%	9.82%	4.95%	3.92%	2.42%
Nc1nc(-c2ccc(F)cc2)c(-c2ccc3ncccc3n2)s1	7.29%	16.9%	51.7%	14.4%	61.6%	9.38%	11.5%	13.2%	49.5%	10.9%
COc1ccc(-c2cc3c(N)ncnc3o2)cc1	2.3%	-1.4%	16.5%	2.85%	9.77%	1.44%	4.01%	3.4%	19.1%	1.93%
Cc1cccc2c1NC(=O)/C2=N\Nc1ccc(S(N)(=O)=O)cc1	5.17%	7.81%	17.4%	0.21%	8.1%	3.33%	7.27%	13.4%	41.3%	2.52%
Nc1nc(-c2cccc(Cl)c2)c(-c2ccc3ncccc3n2)s1	2.14%	8.04%	28.3%	8.3%	40.8%	5.77%	9.67%	9.61%	26.7%	5.64%
COc1cc2ncn(-c3cc(OCc4ccccc4C(F)(F)F)c(C(=O)N(C)C)s3)c2cc1OC	2.19%	11%	39.9%	4.06%	23.9%	2.17%	1.13%	5.15%	26.5%	6.2%
CCNC(=O)O[C@H]1CN[C@H](C#Cc2cc3ncnc(Nc4ccc(OCc5cccc(F)c5)c(Cl)c4)c3s2)C1	3.77%	5.36%	8.44%	1.55%	1.32%	4.01%	3.06%	1.45%	1.92%	2.77%
CCc1nn2ncccc2c1-c1ccnc(NC2CC2)n1	3.55%	4.59%	8.05%	1.28%	5.3%	4.48%	5.6%	3.69%	5.92%	4.03%
CC(C)(CO)CNC(=O)c1ccc2c(c1)/C(=N/Nc1ccc(S(N)(=O)=O)cc1)C(=O)N2	21.6%	18.7%	62.5%	23.2%	77.3%	-0.15%	6.93%	15.7%	65.4%	38.7%
COC(=O)Nc1nc2ccc(S(=O)(=O)c3ccc(NC(=O)Nc4cc(C(F)(F)F)ccc4F)cc3)cc2[nH]1	4.85%	2.65%	4.3%	3.19%	0.61%	3.85%	2.62%	2.98%	3.2%	5.73%
CCCN1CCC(c2ccc(Nc3nc(Nc4cc(F)ccc4C(N)=O)c4cc[nH]c4n3)c(OC)c2)CC1	15%	8.78%	46.5%	6.28%	43.8%	4.13%	9.42%	8.22%	36.4%	10.4%
